Reference: the supplement of paper PMC6555819

Columns and labels:
Assay in all cases: PBM binding z-score (relative to random genomic background probes); higher = stronger binding; sequences stand for … in GC…GCGATTGACAGCGTAGAATGAAGG
[1] = tested on: FXR:RXRa (NR concentration 270 nM, RXRa partner concentration 90 nM)
Summary of the method: (§1)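 Custom Agilent 4×180K protein-binding microarrays carried double-stranded probes. Their 34-nt variable regions held direct-repeat seeds, single-nucleotide variants, half-site ablations and random human genomic background sequences. Arrays were incubated 1 h with ligand-free nuclear receptor dimers in PBS pH 7.4, 2% milk, 0.02% Triton X-100, 1 mM DTT, 0.2 mg/mL BSA and 0.4 mg/ml salmon testes DNA. Antibodies against each partner (one per run) detected binding, and scanned fluorescence was regression-normalized. Binding z-scores use random background probes as reference.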

[2] = tested on: LXRa:RXRa (NR concentration 270 nM, RXRa partner concentration 90 nM)
Summary of the method: as §1

[3] = tested on: LXRa homodimer (NR concentration 270 nM)
Summary of the method: as §1

[4] = tested on: LXRb:RXRa (NR concentration 270 nM, RXRa partner concentration 90 nM)
Summary of the method: as §1

[5] = tested on: LXRb homodimer (NR concentration 270 nM)
Summary of the method: as §1

[6] = tested on: PPARa:RXRa (NR concentration 270 nM, RXRa partner concentration 90 nM)
Summary of the method: as §1

[7] = tested on: PPARg:RXRa (NR concentration 180 nM, RXRa partner concentration 90 nM)
Summary of the method: as §1

[8] = tested on: PPARg:RXRa 270nM:90nM, anti-RXR (NR concentration 270 nM, RXRa partner concentration 90 nM)
Summary of the method: as §1

[9] = tested on: PPARg:RXRa 30nM:10nM, anti-RXR (NR concentration 30 nM, RXRa partner concentration 10 nM)
Summary of the method: as §1

[10] = tested on: PPARg:RXRa 90nM:30nM, anti-RXR (NR concentration 90 nM, RXRa partner concentration 30 nM)
Summary of the method: as §1

[11] = tested on: PPARg:RXRa DBDmut IVT, anti-RXR (DBD mutation: RXRa K156A/R161A, NR concentration 270 nM, RXRa partner concentration 90 nM)
Summary of the method: as §1

[12] = tested on: PPARg:RXRa IVT, anti-PPARg (NR concentration 270 nM, RXRa partner concentration 90 nM)
Summary of the method: as §1

[13] = tested on: PPARg DBDmut:RXRa IVT, anti-PPARg (DBD mutation: PPARg1 K132A/R137A, NR concentration 270 nM, RXRa partner concentration 90 nM)
Summary of the method: as §1

[14] = tested on: PPARg DBDmut IVT, anti-PPARg (DBD mutation: PPARg1 K132A/R137A, NR concentration 270 nM)
Summary of the method: as §1

[15] = tested on: PPARg homodimer (NR concentration 180 nM)
Summary of the method: as §1

[16] = tested on: PXR:RXRa (NR concentration 270 nM, RXRa partner concentration 90 nM)
Summary of the method: as §1

[17] = tested on: PXR homodimer (NR concentration 270 nM)
Summary of the method: as §1

[18] = tested on: RARa:RXR (NR concentration 270 nM, RXRa partner concentration 90 nM)
Summary of the method: as §1

[19] = tested on: RARa homodimer (NR concentration 270 nM)
Summary of the method: as §1

[20] = tested on: RARb:RXRa (NR concentration 270 nM, RXRa partner concentration 90 nM)
Summary of the method: as §1

Row | Sequence | PBM binding z-score [1] | PBM binding z-score [2] | PBM binding z-score [3] | PBM binding z-score [4] | PBM binding z-score [5] | PBM binding z-score [6] | PBM binding z-score [7] | PBM binding z-score [8] | PBM binding z-score [9] | PBM binding z-score [10] | PBM binding z-score [11] | PBM binding z-score [12] | PBM binding z-score [13] | PBM binding z-score [14] | PBM binding z-score [15] | PBM binding z-score [16] | PBM binding z-score [17] | PBM binding z-score [18] | PBM binding z-score [19] | PBM binding z-score [20]
1 | GCTATTAGTTGAAAGGCCAACCGAATGATTCTCG | 0.0459 | 0.417 | 0.216 | 0.305 | -0.435 | 1.3 | 1.43 | 3.21 | 1.27 | 2.6 | 0.47 | 0.355 | 0.179 | -0.242 | 0.874 | 0.178 | -0.082 | 0.627 | 0.368 | 1.56
2 | CCTAGCTGGCCAGGGTCACTCAAGCATTTCGCTT | 1.96 | 1.65 | -0.664 | 1.94 | -1.02 | 2.99 | -0.0183 | 1.17 | -0.834 | -0.172 | -0.189 | -0.187 | -0.962 | -0.97 | 0.811 | 2.53 | -0.342 | 3.04 | -0.133 | 2.35
3 | TAGCCTAGGTCATGGGCCAGTATTCCACGCGAAC | 4.39 | 3.5 | 0.0514 | 2.3 | -0.499 | 4.12 | 3.67 | 3.49 | 1.17 | 2.47 | 1.55 | 3.11 | 0.483 | -0.959 | 1.79 | 1.75 | -0.956 | 2.95 | -0.638 | 3.78
4 | ATCTCTAGGTAAAGTTCAGGGAAAGATCGATAGA | 1.49 | 2.4 | 1.88 | 1.58 | 1.03 | 2.86 | 3.53 | 4.62 | 2.77 | 4.35 | 2.67 | 2.44 | 1.23 | 1.09 | 2.21 | 2.17 | 1.99 | 1.93 | 1.68 | 2.99
5 | CAAACTAGGTCACCGGAAGGTCAAAGTGCGCATG | 6.51 | 6.25 | 5.26 | 5.66 | 1.52 | 6.36 | 9.79 | 7.84 | 5.91 | 7.97 | 8.63 | 8.94 | 1.75 | 1.74 | 7.29 | 6.12 | 1.81 | 7.59 | 2.46 | 5.39
6 | CCATACGGGTCACTCCAGGTTATAGCATCGGAGT | 4.55 | 7.37 | 1.79 | 5.15 | 0.265 | 4.18 | 3.46 | 3.28 | 1.27 | 2.68 | 1.6 | 3.66 | -0.54 | 0.0685 | 1.66 | 4.94 | 0.464 | 3.54 | 0.63 | 3.54
7 | TCATATAGGTAAATGCTAGGTGACAGTCCGATCT | 0.752 | 0.626 | -0.0198 | 0.519 | -0.279 | 1.12 | 0.994 | 2.02 | 3.61 | 2.54 | 4.18 | 3.05 | 1.51 | 0.754 | 0.369 | 0.559 | 0.133 | 0.861 | 0.862 | 0.403
8 | ATCTCGAGGTAAAAGTTCAGTGAATCCCGAGGAT | 1.26 | 1.85 | 0.551 | 1.28 | 0.304 | 3.44 | 5.01 | 5.51 | 4.17 | 5.67 | -0.0537 | 2.11 | 0.38 | 0.58 | 0.813 | 2.53 | 0.878 | 2.6 | -0.00487 | 2.54
9 | CAAACTAGGTCAAGAGCTCAAAGTCCGCTTCCCG | 3.7 | 2.48 | 0.129 | 1.63 | 0.0048 | 4.61 | 7.37 | 6.8 | 4.34 | 6.56 | 8.17 | 8.44 | 4.03 | 2.91 | 2.57 | 1.06 | -0.169 | 2.14 | 0.0982 | 3.99
10 | ATCTCTAGGTAAAAGTTCAGTAAATCCCGAGGAT | 0.994 | 1.49 | 1.5 | 1.29 | 1.31 | 4.43 | 7.76 | 7.37 | 6.62 | 8.13 | 1.87 | 3.76 | 1.75 | 1.54 | 1.88 | 1.8 | 1.71 | 1.47 | 1.92 | 2.41
11 | TGAATGCGGTTAAAGATCAGGGAACGTGGCGTCG | -0.28 | -0.16 | -0.66 | -0.519 | -0.199 | 1.25 | 1.64 | 3.54 | 1.66 | 2.98 | -0.715 | 0.725 | 0.416 | 0.69 | 0.0368 | -0.493 | -0.492 | -0.11 | -0.405 | 0.315
12 | GCGACTGTGGCAAAGCAGGTTACCATAAGGTTGG | -0.28 | -0.311 | -0.53 | -0.511 | -1.38 | 0.3 | 0.331 | -0.377 | -0.529 | -0.508 | 0.686 | 0.528 | -0.512 | -1.16 | -0.377 | -0.184 | -0.793 | -0.0448 | -0.9 | -0.0264
13 | TCTTGTACATCAAGCAGGTTAAGAAAGCCTGAGT | 0.785 | 0.852 | -0.0231 | 0.861 | 0.106 | 1.05 | -0.153 | 1.37 | 3.03 | 2.18 | 1.65 | 0.61 | 0.553 | 1.57 | 0.286 | 0.6 | 0.247 | 0.598 | -0.095 | 0.538
14 | AGAATGAGGTTACCAAAGATCAGGGACACGCTTG | 2.25 | 6.38 | -0.0151 | 3.01 | -0.234 | 3.38 | 2.84 | 2.9 | 0.908 | 2.29 | 4.01 | 3.4 | 0.894 | 0.0801 | 0.873 | 1.29 | 0.182 | 2.1 | 0.459 | 2.14
